SENP8 block-1: SENP8 protease inhibitors, primary screen, biochemical, luminescence | purified SENP8, Z-RLRGG-aminoluciferin cleavage | AID 2540, 2010 | inhibition, % at 10 µM | 1.2% of 330,000 active | Sentrin-specific protease 8 (Homo sapiens), Q96LD8; in the data active = inhibition above about 50%
Target sequence (Q96LD8 whole entry, looked up): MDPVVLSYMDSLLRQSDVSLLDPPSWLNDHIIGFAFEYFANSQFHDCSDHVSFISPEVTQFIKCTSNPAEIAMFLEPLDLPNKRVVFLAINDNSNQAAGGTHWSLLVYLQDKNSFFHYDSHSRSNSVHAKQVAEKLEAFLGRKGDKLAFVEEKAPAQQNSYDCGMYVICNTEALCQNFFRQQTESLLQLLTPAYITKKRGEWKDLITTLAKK
TRAIL sens C8: viability loss with TRAIL in NB7+C8 cells, primary screen, TRAIL sensitizer project, cell-based, ATPlite luminescence; inhibition (viability loss, TRAIL sensitization), % at 10 µM; 1% of 360,000 active; AID 624354, 2012;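 active = compounds causing at least 50% loss of cell viability in the single-dose screen, relative to plate controls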
SENP6 inh: SENP6 protease inhibitors, primary screen, biochemical, luminescence, uHTS. inhibition, % at 10 µM. Sentrin-specific protease 6 (Homo sapiens), Q9GZR1. Recombinant SENP6 catalytic domain, aminoluciferin luminescence. 1.8% of 330,000 active;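 active = inhibition above about 50% at the single tested dose, limit read from the data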
SENP7 block: SENP7 protease inhibitors, primary screen, biochemical, luminescence, uHTS; Sentrin-specific protease 7 (Homo sapiens), Q9BQF6; recombinant SENP7, Z-RLRGG-aminoluciferin luminescence, 40 min; inhibition, % at 5 µM; 1.5% of 330,000 active;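 active = inhibition above about 50% at the single test dose, limit read from the data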
SENP8 block-2: human SENP8 protease inhibitors, primary screen, biochemical, fluorescence, Nedd8 protein substrate, uHTS; 0.64% of 360,000 active; Sentrin-specific protease 8 (Homo sapiens), Q96LD8; recombinant SENP8; inhibition, % at 20 µM; in the data active = inhibition mostly above about 40%, no sharp cut-off; inactive = mostly below about 27%
PPC-1+TRAIL kill: compounds killing PPC-1 cancer cells with TRAIL present, primary screen, TRAIL potentiator project, ATPLite luminescence, uHTS; PPC-1 cells + TRAIL, ATPLite viability luminescence; cell killing (% activity), % at 4 µM or 5 µM; 0.41% of 220,000 active;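 active = cell killing above 50% in the first pass at 4 µM, then a duplicate retest at 5 µM averaging 50% or more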
Numbers stand for hits; – = inactive; · = not tested or not shown. Shown are actives, neighbours in structure and some others; about 3% of the full set was active somewhere.

SMILES	SENP8 block-1	TRAIL sens C8	SENP6 inh	SENP7 block	SENP8 block-2	PPC-1+TRAIL kill
C=CC1CN2CCC1CC2[C@@H](OC(=O)c1ccc(OC)cc1)c1ccnc2ccccc12 (some centres undefined)	–	–	–	–	–	54
CC1=C(N2CC2)C(=O)C(CO)=C(N2CC2)C1=O	·	77	·	·	63	·
COC(=O)C1=C(c2ccc(OC(F)(F)F)cc2)C[C@@H]2CC[C@H]1N2C(=O)NCCOc1ccc(OC)cc1	–	–	–	–	–	·
COC(=O)C12OCC34C(CC5C(C)=C(O)C(=O)CC5(C)C3C(O)C1O)OC(=O)C(OC(=O)/C=C(\C)C(C)C)C24 (centres undefined)	·	58	·	·	–	·
CCCCn1c(=O)c(C(=O)Nc2ccccc2C)c(O)c2ccccc21	–	–	–	–	–	·
COc1cc(N2C(=O)CC(=O)NC2=O)cc(OC)c1OC	–	–	–	–	–	·
COc1ccc2c(c1)CC1(CN2C)C(=O)NC(=O)N(CCc2ccccc2)C1=O (centres undefined)	–	–	–	–	–	–
CC(=O)OC(C)(C)/C=C/C(=O)[C@](C)(O)[C@H]1[C@H](O)C[C@@]2(C)[C@@H]3CC=C4[C@H](C[C@H](O)C(=O)C4(C)C)[C@]3(C)C(=O)C[C@]12C	·	–	·	·	–	50.1
CC(C)CCOC(=O)c1c(N)n(CC2CCCO2)c2nc3ccccc3nc12 (centres undefined)	–	–	–	–	–	–
COC(=O)C1=C(c2ccc(OC)c(OC)c2)C[C@@H]2CC[C@H]1N2C(=O)N1CCOCC1	–	–	–	–	–	·
CCCC1(CCC)C(=O)NC(=NCc2ccccc2)NC1=O	–	77	–	–	–	–
CC(=O)C1CCC2(O)C3CCC4=CC(=O)CCC4(C)C3CCC12C (centres undefined)	·	–	·	·	–	·
COc1cccc(N2C(=O)NC(=O)/C(=C/c3ccc([N+](=O)[O-])s3)C2=O)c1	–	–	–	–	48	–
FC(F)=C(F)CCSc1ncn[nH]1	–	–	–	–	–	–
CC=C(CC)C1(CC)C(=O)NC(=S)NC1=O	·	–	·	·	–	·
COc1ccc(C(=O)N/N=C/C23CC[C@@H](O)CC2(O)CC[C@@H]2[C@@H]3CCC3(C)C(C4=CC(=O)OC4)CCC23O)cc1 (some centres undefined)	–	–	–	–	–	–
CC(=O)OC1CC(OC2C(O)CC(OC3C(O)CC(OC4CCC5(C)C(CCC6C5CCC5(C)C(C7=CC(=O)OC7)CCC65O)C4)OC3C)OC2C)OC(C)C1OC1OC(CO)C(O)C(O)C1O (centres undefined)	·	65.8	·	·	–	·
CC[n+]1c(/C=C/C=C/c2ccc(N(C)C)cc2)sc2ccccc21	–	63	–	–	–	–
Cc1[nH]nc2ccc(-c3cncc(OC[C@@H](N)Cc4c[nH]c5ccccc45)c3)cc12	·	90	·	·	–	·
C[CH2][Hg][S]c1ccccc1C(=O)O	–	62	–	–	–	·
Cc1cnc[nH]1	–	–	–	–	–	·
COc1ccc(N2C(=O)NC(=O)/C(=C/c3ccc([N+](=O)[O-])s3)C2=O)cc1	–	–	–	–	69	–
Cc1cc(C)n(-c2ccc(NN=C(C#N)C#N)cc2)n1	90.0	–	91.8	89.7	–	–
Clc1ccc(C[n+]2c(-c3ccccc3)cc(-c3ccccc3)cc2-c2ccccc2)cc1	–	69	–	–	–	·
COC(COC(N)=O)C1=C(N2CC2)C(=O)C(C)=C(N2CC2)C1=O (centres undefined)	·	74	·	·	–	·
O=C(Cn1c(NCCCl)nc2ccccc21)c1ccc(Br)cc1	–	–	–	–	–	·
COc1ccc(C(=O)N2CCC3(CC2)OCCO3)cc1	–	–	–	–	–	·
CCC(C)C1NC(=O)C(NC(=O)C(CC(C)C)N(C)C(=O)C2CCCN2C(=O)C(C)O)C(C)OC(=O)C(Cc2ccc(OC)cc2)N(C)C(=O)C2CCCN2C(=O)C(CC(C)C)NC(=O)[C@H](C)C(=O)[C@H](C(C)C)OC(=O)CC1O (some centres undefined)	·	82	·	·	–	·
CC(=NNC(=S)N1CC2CCC(CC2)C1)c1nccs1	·	–	·	·	–	·

Screening results as filed in PubChem BioAssay.
